Bioassay records deposited in PubChem by several laboratories.
Shown are actives, neighbours in structure and some others; about 5.9% of the full set was active somewhere.
FXN GAA850 act: FXN promoter activators, primary screen, cell-based, luciferase luminescence, HEK293 lucGAA850; HEK293 lucGAA850 FXN promoter luciferase reporter, 24 h; percent of 10 µM SAHA response; activation, % at 6 µM; hit rate 0.56% among 360,000;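 active = activation above the average of all compounds screened plus 3 SD, cutoff fixed separately per campaign, cut at about 7.5% in these data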;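 note: 0% = DMSO wells and 100% = 10 µM SAHA wells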
HSF1 inh: HSF1 inhibitors in luciferase reporter cells, primary screen, cell-based, NIH3T3, luminescence | activity change, negative = inhibition, % at 7.5 µM (by protocol) | AID 2098, 2009 | hit rate 0.77% among 300,000 | NIH3T3-HGL HSE-luciferase, MG132-induced, luminescence 8 h; hits give low values;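 active = more than half of replicate wells show activity change below -50%, luminescence cut by over half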;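 note: luciferase reports HSF-1 transcriptional activity via heat shock element; 0% = median of DMSO wells and -100% = zero luminescence signal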
HSP90 refold inh: HSP90 inhibitors, primary screen, cell lysate, luminescence | Heat shock protein HSP 90 (rabbit reticulocyte lysate; luciferase refolding) | Rabbit reticulocyte lysate, luciferase refolding luminescence, 3 h | inhibition, % at 5.6 µM | hit rate 0.91% among 290,000;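 active = inhibition above the screen-wide mean plus 3 SD, computed separately per campaign, cut at about 16% in these data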;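 note: 0% = DMSO wells and 100% = 60 µM geldanamycin wells; inhibitors lower the luminescence because luciferase stays unfolded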
HSF1 activator: HSF-1 activators, primary screen, NIH3T3-HGL cells, MG132 stress, luminescence, single point; NIH3T3-HGL HSF-1 luciferase reporter, 8 h; 100% = twice DMSO control signal; activation, % at 9 µM; hit rate 1.7% among 300,000; AID 504408, 2011;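 active = mean replicate activation of at least 50% with a set share of replicates each reaching 50%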;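 note: 0% = median of the neutral control wells and 100% = twice that signal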
NR0B1 inh: DAX1 (NR0B1) inhibitors, primary screen, cell-based, HEK293, Gal4-DAX1, luciferase luminescence; Nuclear receptor subfamily 0 group B member 1 (Homo sapiens), P51843; HEK293 Gal4-DAX1 luciferase reporter; inhibition, % at 6.75 µM; hit rate 0.99% among 340,000;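 active = inhibition above the mean over all tested compounds plus 3 SD, cut at about 4.2% in these data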;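 note: 0% = DAX1-transfected cells with DMSO and 100% = empty-vector control cells with DMSO; inhibition shows as a rise in luminescence from relieved DAX1 repression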
AHR act: AHR activators, primary screen, cell-based, luminescence, luciferase reporter, human | AHR-responsive luciferase reporter cells | activation, % at 5 µM | Aryl hydrocarbon receptor (Homo sapiens), P35869 | hit rate 2.5% among 320,000 | AID 2796, 2010; in the data active = activation above about 47%;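 note: 0% = vehicle wells and 100% = reference agonist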
Target sequence (P35869 whole entry, looked up): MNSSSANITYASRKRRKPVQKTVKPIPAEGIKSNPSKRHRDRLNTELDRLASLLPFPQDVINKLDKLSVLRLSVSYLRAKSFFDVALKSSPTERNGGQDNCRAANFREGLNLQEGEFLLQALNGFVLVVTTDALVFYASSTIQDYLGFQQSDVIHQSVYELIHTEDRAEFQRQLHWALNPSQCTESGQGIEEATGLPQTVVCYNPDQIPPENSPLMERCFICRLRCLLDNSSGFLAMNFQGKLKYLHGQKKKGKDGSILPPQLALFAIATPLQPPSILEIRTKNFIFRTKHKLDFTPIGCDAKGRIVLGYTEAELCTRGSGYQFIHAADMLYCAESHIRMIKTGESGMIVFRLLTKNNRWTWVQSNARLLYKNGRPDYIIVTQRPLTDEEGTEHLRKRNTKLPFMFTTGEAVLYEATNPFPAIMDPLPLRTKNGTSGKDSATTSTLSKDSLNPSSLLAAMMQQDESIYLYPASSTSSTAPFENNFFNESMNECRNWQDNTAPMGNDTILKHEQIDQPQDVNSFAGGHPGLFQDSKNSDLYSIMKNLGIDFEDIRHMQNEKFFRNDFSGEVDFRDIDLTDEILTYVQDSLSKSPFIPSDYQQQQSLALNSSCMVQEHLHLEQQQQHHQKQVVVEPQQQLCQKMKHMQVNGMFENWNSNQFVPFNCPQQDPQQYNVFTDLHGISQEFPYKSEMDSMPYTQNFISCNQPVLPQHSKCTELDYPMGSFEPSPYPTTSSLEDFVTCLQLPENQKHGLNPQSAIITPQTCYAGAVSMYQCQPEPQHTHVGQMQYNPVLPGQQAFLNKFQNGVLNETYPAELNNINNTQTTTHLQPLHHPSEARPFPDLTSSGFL
Starred values were filed as active, the others as inactive; nt = no result given.

SMILES	FXN GAA850 act	HSF1 inh	HSP90 refold inh	HSF1 activator	NR0B1 inh	AHR act
CCC(=O)Nc1cccc(-c2nc3ccc(C)cc3o2)c1	4	14	-3	32	3	16
Nc1nnc(-c2cc3ccccc3oc2=O)s1	3	-3	-3	10	0	20
CC12CCC(=O)C=C1CCC1C2C(=O)CC2(C)C1CC[C@]2(O)C(=O)CO (stereo partly specified)	3	1	-7	-6	-1	0
COc1ccc(/C=C/c2nc(N)nc(-c3ccccc3O)n2)cc1OC	2	-3	-4	-3	0	21
COc1ccccc1-n1c(SC(C)C(=O)NCC2CCCO2)nc2cc(Cl)ccc2c1=O (stereo unspecified)	-5	12	nt	19	-2	59*
N#Cc1c(NC(=O)c2ccc(Cn3cc(Br)cn3)o2)sc2c1CCCCC2	1	9	-3	13	0	48*
CC(=O)OCc1c(C)cc(C)c(/C=C(/C#N)C(N)=O)c1C	1	-9	-8	9	0	0
O=C(NC(=S)Nc1ccc(N2CCCCC2)c(Cl)c1)c1ccc2c(c1)OCCO2	1	-60*	2	-64	0	0
Cc1ccccc1C(=O)Nc1ccc2c(c1)C(=O)NC2=O	-1	-3	3	4	2	10
O=C1CCCc2nc3c(cc21)C(O)Oc1ccccc1-3 (stereo unspecified)	1	-6	-2	0	1	9
Nc1cc(=O)[nH]c(SCC(=O)Nc2ccc(S(=O)(=O)N3CCCC3)cc2)n1	-1	nt	nt	nt	4.3*	0
Cc1ccc(O)c(-c2cc(-c3ccccc3F)[nH]n2)c1	5	135	-5	157*	1	27
O=C(OCC(=O)N1CCN(S(=O)(=O)c2ccc(Cl)cc2)CC1)c1cccc(OC(F)F)c1	-1	1	nt	13	1	0
Cc1cc(C)cc(NC(=S)N2CCN(S(C)(=O)=O)CC2)c1	3	-10	-1	-9	1	5
CN(NC1OC(=O)c2ccccc21)c1ccccc1[N+](=O)[O-] (stereo unspecified)	0	-8	1	-32	8.0*	0
Cc1ccc(N2C(=O)N3[C@H](c4ccc(Br)cc4)[C@@H]4C(=O)N(C(C)(C)C)C(=O)[C@@H]4[C@]3(C)C2=O)cc1	6	0	0	1	0	1
CCN1CCN(c2nc3c(C)cccn3c(=O)c2C=C(C#N)C#N)CC1	2	-2	-3	-3	1	nt
COc1ccc(C(C[N+](=O)[O-])c2c(-c3ccccc3)cc3ccccn23)cc1OC (stereo unspecified)	2	24	3	28	-1	-3
CCC(C)NC(=O)c1ccc2c(Cl)c3c(nc2c1)CCC3 (stereo unspecified)	6	6	-1	40	5.7*	1
Cc1nc2ccc(Cl)cc2nc(C)/c1=N\O	3	12	-1	25	5.3*	58*
CCCCNC(=S)N/N=C/c1ccc(C)s1	-1	35	-4	47	1	75*
O=c1oc2cc(O)ccc2cc1-c1ccccc1	4	14	3	12	1	-1
Cc1ccc(O)c(NC(=O)C2CCCCC2)c1	3	68	0	68*	-1	4
COc1cccc(CC(=O)Nc2nc3c(s2)C(=O)CC(C)(C)C3)c1	0	3	-2	0	0	0
CCNC1=C(Cl)C(=O)c2ccccc2C1=O	1	15	6	26	-1	4
SMILES	FXN GAA850 act	HSF1 inh	HSP90 refold inh	HSF1 activator	NR0B1 inh	AHR act
Cc1ccc(NC(=O)CCNC(=O)c2ccc(Br)cc2)cc1S(=O)(=O)N1CCCCCC1	1	9	nt	3	0	1
COc1ccc(C(=O)O/N=C(\N)c2cccc(C)c2)cc1OC	1	21	-4	35	3	-1
Cc1nc(SCC(=O)NC2CCCC2)c2oc3ccccc3c2n1	1	nt	nt	nt	1	nt
C/C(=C/c1ccccc1)C(=O)N1CC(C)OC(C)C1 (stereo unspecified)	0	-7	0	-6	1	1
CCOC(=O)c1c(NC(=O)c2cccs2)sc2c1CCN(C(=O)OCC)C2	0	35	1	71*	-1	7
Cc1nc2cc3c(cc2c(C)c1C(=O)OC(C)C)OCO3	3	11	-2	28	2	64*
CCCCNC(=O)CO/N=C(\C)c1cc2ccccc2o1	4	13	-4	19	-1	4
CC(C)c1nnc(NC(=O)c2cccs2)s1	2	13	5	11	0	53*
N=c1nc2n(cc1F)C1OC(CO)C(O)C1O2 (stereo unspecified)	-7	nt	nt	nt	-3	nt
Cc1ccsc1/C=N/N1CCN(c2ccccc2)CC1	7.8*	7	3	13	1	32
Cc1ccc(NC(=O)c2nsc(Cl)c2Cl)cc1	4	22	8	42	5.8*	69*
COc1cc(CNC(C)c2ccccc2)cc(Cl)c1OCC(=O)Nc1ccccc1 (stereo unspecified)	4	1	1	18	-1	0
Cc1ccccc1OCC(=O)Nc1ccc2c(c1)OCCO2	0	9	-1	-1	8.2*	4
CCc1cccc(C)c1NC(=O)C1CC=CCC1C(=O)O (stereo unspecified)	2	-2	-2	15	1	-1
CCN(CC)c1ccc(NC(=O)C2CCCC2)cc1	3	4	-4	0	4.6*	1
COC(=O)c1cc(N=Cc2c(O)c3ccccc3oc2=O)cc(C(=O)OC)c1	0	-6	-5	2	9.2*	2
O=C(NNC(=O)c1ccncc1)Nc1cccc(C(F)(F)F)c1	0	1	-4	15	0	nt
Cc1ccc(S(=O)(=O)NNC(=O)c2sc3nc(C)cc(C)c3c2-n2cccc2)cc1	-4	30	2	73*	-1	-1
CN1CCc2c(sc(/N=C/c3cccs3)c2C(N)=O)C1	-1	4	-6	17	0	70*
O=C(Nc1ccc(Cl)cc1)c1ccc2ncsc2c1	3	7	2	22	1	49*
COc1ccc2[nH]cc(/C=C/C(=O)c3ccccc3)c2c1	3	63	-2	113*	4	6
COc1ccc(C(C)(O)c2nc(-c3ccc(N(C)C)cc3)cs2)cc1 (stereo unspecified)	-1	nt	nt	nt	nt	nt
CCc1ccc(N2CC(C(=O)N/N=C/c3cc([N+](=O)[O-])ccc3O)CC2=O)cc1 (stereo unspecified)	-4	-55*	-5	-58	nt	13
